{
  "source": "PubChem BioAssay (NCI)",
  "note": "The panel holds about 83,000 compounds, 20% with a hit somewhere; the sample as a whole holds those more often.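 Plates (96-well) were seeded with cells, treated with compound at one concentration, and incubated for 48 hours before percent growth was determined.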 Values without a mark were called inactive. The source made the active and inactive calls. The calls were made as follows: active = growth percent below 10; inactive = the rest.",
  "data": [
    {"test_system": "SNB-75 CNS", "test": "NCI-60 one-dose screen, 48 h (100 = growth as untreated, 0 = no growth, -100 = all killed)", "settings": "10 µM unless noted", "values": [
      {"smiles": "CC1=CCc2ccccc21", "growth": "83.9%"},
      {"smiles": "O=C1Nc2ccccc2/C1=C/C(=O)c1ccc(N2CCCCC2)cc1", "growth": "91.4%"},
      {"smiles": "COc1ccc2nc3c(cc2c1)C(=O)CC(c1ccccc1)C3", "note": "(configuration not stated)", "growth": "-9.09% (active)"},
      {"smiles": "Oc1ccc(N=Nc2nccs2)c(O)c1", "growth": "92.7%"},
      {"smiles": "Cc1cc(-c2ccc(N=Nc3c(S(=O)(=O)O)cc4cc(S(=O)(=O)O)cc(N)c4c3O)c(C)c2)ccc1N=Nc1cc(S(=O)(=O)O)c2ccccc2c1O", "growth": "98.5%"},
      {"smiles": "C#CCNC(=O)CC[C@]1(C)[C@H]2CC[C@@H]3[C@@H]([C@@](C)(O)CCC=C(C)C)CC[C@@]3(C)[C@]2(C)CC[C@H]1C(=C)C", "growth": "-19% [100 µM] (active)"},
      {"smiles": "CC(=O)Nc1ccc2nc3ccc(NC(C)=O)cc3[n+](-c3ccccc3)c2c1", "growth": "82.2%"},
      {"smiles": "CCN(CC)CCCCCCNc1cccc2cc(Br)cnc12", "growth": "92.2%"},
      {"smiles": "COc1ccc(NC(=S)NNc2ccc(-c3ccc(OC)c(OC)c3)nn2)cc1", "growth": "74.4%"},
      {"smiles": "O=[N+]([O-])c1cc([N+](=O)[O-])c(NN=C(c2ccc(O)cc2)c2ccc(O)cc2)cc1Cl", "growth": "-15.6% (active)"},
      {"smiles": "CC(C)C1=NOC(=O)C1=Cc1cn(-c2ccccc2)nc1-c1cccc([N+](=O)[O-])c1", "growth": "86.5%"},
      {"smiles": "C=C(C)[C@@H]1CC[C@]2(C(=O)NCCNCCNCCN)CC[C@]3(C)[C@H](CC[C@@H]4[C@@]5(C)CC[C@H](O)C(C)(C)[C@@H]5CC[C@]43C)[C@@H]12", "growth": "-79.3% [100 µM] (active)"},
      {"smiles": "O=C1COCCN1c1ccc(Nc2nc(Cl)nc(N3CCOCC3)n2)cc1", "growth": "89.7%"},
      {"smiles": "Cn1cc(-c2noc(-c3cn(C)c4ncc(F)cc34)n2)c2cc(Br)ccc21", "growth": "61.2%"},
      {"smiles": "CC1(C)NCCC[C@]2(C)[C@H]3C=CC4=C5C[C@](C)(CO)CC[C@]5(C)CC[C@@]4(C)[C@]3(C)CC[C@@H]12", "growth": "-97.7% [100 µM] (active)"},
      {"smiles": "CCCC(NC(=O)OCc1ccccc1)C(=O)O", "note": "(configuration not stated)", "growth": "84%"},
      {"smiles": "CC(C)C1=NOC(=O)C1=Cc1cn(-c2ccccc2)nc1-c1ccc(Cl)cc1", "growth": "83.8%"},
      {"smiles": "COc1cc(OC)cc(C(=O)Nc2cc(-c3cccnc3)nc(NCCCN3CCOCC3)n2)c1", "growth": "109%"},
      {"smiles": "Brc1ccc2c(c1)CN(C1CCCCC1)CO2", "growth": "82.2%"},
      {"smiles": "CC/C=C(\\C)C(CCC)(CN=O)C(=O)OCC", "note": "(configuration not stated)", "growth": "81.9%"},
      {"smiles": "O=C(Nc1ccc(F)cc1)c1ccccc1", "growth": "106%"},
      {"smiles": "O=C(O)c1cccc(CN2CCN(c3cc4c(cc3F)c(=O)c(C(=O)O)cn4C3CC3)CC2)c1O", "growth": "92.2%"},
      {"smiles": "COC(=O)c1c(C)[nH]c(/C=C2\\N=C(c3ccc[nH]3)C=C2OC)c1C", "growth": "-23.3% (active)"},
      {"smiles": "C=CCCC1(C)NC(=O)NC1=O", "note": "(configuration not stated)", "growth": "89.3%"},
      {"smiles": "O=[N+]([O-])c1cccc(N=NNc2cccc([N+](=O)[O-])c2)c1", "growth": "94.4%"},
      {"smiles": "Cc1ccc(N)c(O)c1", "growth": "32.7%"},
      {"smiles": "CCN(CC)c1ccc2cc(NC(=O)OCCNC(=O)CCNC(=O)[C@H](CC(C)C)NC(=O)C(C)(C)NC(=O)C(C)(C)NC(=O)[C@H](CC(C)C)NC(=O)CCNC(=O)C(C)(C)NC(=O)[C@H](CC(C)C)NC(=O)CCNC(=O)[C@@](C)(CC)NC(=O)[C@H](C)NC(=O)CCNC(=O)C(C)(C)NC(=O)[C@H](C)NC(=O)[C@@H]3CCCN3C(=O)[C@@](C)(CC)NC(=O)[C@H](Cc3ccccc3)NC(=O)C3CCCN3C(=O)C(C)(C)NC(=O)C3CCCN3C(=O)C(C)(C)NC(C)=O)c(=O)oc2c1", "note": "(some centres not stated)", "growth": "-91.6% (active)"},
      {"smiles": "COC(=O)[C@]12CCC(C)(C)C[C@H]1C1=CC[C@@H]3[C@@]4(C)C/C(=C/c5cccnc5)C(=O)C(C)(C)[C@@H]4CC[C@@]3(C)[C@]1(C)CC2", "growth": "-59.8% [100 µM] (active)"},
      {"smiles": "CC(C)[C@H]1COC(=O)N1[C@@H]1C(=O)N([C@@H](CCC(=O)N2CCN(C3CCCC3)CC2)C(=O)N[C@@H]2CCCc3ccccc32)[C@@H]1/C=C/c1cccc(Cl)c1", "growth": "92%"},
      {"smiles": "CCN=Cc1c(O)c(O)c(C(C)C)c2cc(C)c(-c3c(C)cc4c(C(C)C)c(O)c(O)c(C=NCC)c4c3O)c(O)c12", "growth": "57.7%"},
      {"smiles": "O=c1cc(-c2ccccc2)oc2c(O)c(O)ccc12", "growth": "73.7%"},
      {"smiles": "COc1ccc(C2NC(=O)C(C#N)c3c2sc2c(F)cccc32)cc1", "note": "(configuration not stated)", "growth": "13.6%"}
    ]}
  ]
}
